Values without a mark were called inactive. Inconclusive results are not listed. Activity calls are given as the source filed them. Unless noted, the call rests on the fitted dose curve; in most records, active means well fitted curve in the direction sought with a large enough effect; inconclusive means small, poorly fitted or top-dose-only effect, or another doubt; inactive means no such curve, though single readings can be large; an effect the other way counts as inactive or inconclusive.

The text below walks through data of PubChem BioAssay (NCATS).

The target in test [1] is Glucocorticoid receptor (Homo sapiens) (UniProt P04150). The experiment in a line: GR-GFP Redistribution (AID 450;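 active means compounds whose dose series gives a full or clear partial fitted curve of increased nuclear translocation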; further: potency means the concentration at half of the fitted maximal effect). The settings on record: U2OS GR-GFP nuclear translocation, laser cytometry, 2 h.
Test [2] concerns the target Mitogen-activated protein kinase 10 (Mus musculus) (UniProt Q61831). Put plainly: JNK3 AlphaScreen Assay (AID 530; active means well fitted curve in either direction with a large enough effect, not every such curve was filed as active;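 further: kinase came from lysate of stimulated human HepG2 cells; signal reports phosphorylation of biotinylated GST-cJun 1-79 at Ser73 with 10 µM ATP; on the % scale 0 is the no-effect control and ±100 the full control effect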). The settings on record: JNK3 lysate, c-Jun phosphorylation; series mostly up to 57.1 µM. The method, boiled down:
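Room-temperature AlphaScreen kinase assay; pre-activated HepG2 lysate as JNK3 source, biotin-GST-cJun(1-79) substrate, 10 uM ATP, compound 15 min preincubation.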
Background: Bead proximity is the source of the signal in Alpha formats.

Test [3] is described as follows: Cell Viability - N2a (AID 540).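 Further: plate controls were DMSO alone for no effect and tamoxifen control for full effect; nearly all actives have a fitted effect of over 45% in size.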 The settings on record: N2a mouse neuroblastoma cell viability; at 92.2 µM (top of the series). The method, boiled down: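 Mouse neuroblastoma N2a cells (1500/well) were preincubated 5 hr at 37 °C, then exposed to compounds for 40 hr at 37 °C in complete medium. Viability was read as intracellular ATP by CellTiter-Glo luminescence; AC50 from Hill fits.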

Test [4] can be described thus: Cell Viability - NIH 3T3 (AID 541).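 Further: plate controls were DMSO alone for no effect and tamoxifen positive control for full effect; nearly all actives have a fitted effect of over 25% in size.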 The settings on record: NIH 3T3 cell viability, qHTS; activity change, negative = cytotoxicity: at 92.2 µM (top of the series). Put shortly:
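NIH 3T3 mouse embryo fibroblasts (1000 cells/well) were plated in complete medium and treated with compound for 40 hr at 37 °C. Viability was read as intracellular ATP by CellTiter-Glo luminescence; AC50 values came from Hill-equation fits of concentration-response data.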
In general terms: Quantitative high-throughput screening tests each substance at several concentrations.

Test [5] can be described thus: Cell Viability - H-4-II-E (AID 543). Further: nearly all actives have a fitted effect of over 35% in size. Further: potency means the concentration at half of the fitted maximal effect. The settings on record: H-4-II-E rat hepatoma viability; series mostly up to 92.2 µM. The method, boiled down:
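Rat hepatoma H-4-II-E cells (1500/well) were plated, incubated 5 hr at 37 °C, then exposed to compounds for 40 hr at 37 °C. Cellular ATP was read by CellTiter-Glo luminescence; AC50 came from Hill-equation fits of concentration-response data.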

Test [6] can be described thus: Cell Viability - SH-SY5Y (AID 544). Further: nearly all actives have a fitted effect of over 55% in size. The settings on record: SH-SY5Y neuroblastoma cell viability; viability change, negative = cytotoxic: at 92.2 µM (top of the series). The method, boiled down: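 Human neuroblastoma SH-SY5Y cells (1500/well) in complete medium were exposed to compounds for 40 hr at 37 °C; intracellular ATP was then quantified by CellTiter-Glo luminescence after 20 min at room temperature. AC50 came from Hill-equation concentration-response fits.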

The nature of test [7]: Cell Viability - Renal Proximal Tubule (AID 545). Further: nearly all actives have a fitted effect of over 40% in size. The settings on record: renal proximal tubule cells viability; at 91.7 µM (top of the series) unless noted. The method, boiled down: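 In this qHTS format, normal rat kidney-derived proximal tubule cells in complete culture medium receive compound titrations, then sit 40 hours at 37 °C before luciferase-based ATP quantitation; potency is reported as AC50 from concentration-response curves.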

Test [8] is described as follows: Cellular Toxicity (caspase-3) Jurkat (AID 655).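 Further: cells exposed to compound for 16 h at 37 °C before reading.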 The settings on record: Jurkat caspase-3 activation, luminescence; caspase-3 activation: at 92.2 µM (top of the series), DMSO = 0%, tamoxifen = 100%. The method, boiled down: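 qHTS in human Jurkat T-cell leukemia line: 16 hr compound treatment at 37 °C, caspase-3/7 activity measured by Caspase-Glo luminescence. AC50 derived from Hill equation.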

Test [9] is described as follows: Cellular Toxicity (caspase-3) SHSY5Y (AID 657).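 Further: cells exposed to compound for 16 hours at 37 °C.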 The settings on record: SH-SY5Y caspase-3 activation; series mostly up to 91.7 µM. Put shortly: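 Readout: caspase-cleaved peptide-aminoluciferin substrate driving luciferase light in SH-SY5Y neuroblastoma cells after 16 h treatment. Response normalized to DMSO and 10 uM staurosporine controls.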
The nature of test [10]: Cellular Toxicity (caspase-3) BJ (AID 658). The settings on record: BJ fibroblasts, luminescence, normalized: DMSO 0%, staurosporine 100%; series mostly up to 91.7 µM. Put shortly:
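Readout: Caspase-Glo 3/7 luminescence increase in BJ cells after 16 hr treatment at 37 °C. Staurosporine and tamoxifen served as positive controls; AC50 values came from Hill modelling of data normalized to DMSO and 10 uM staurosporine.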

Test [11] is described as follows: Cellular Toxicity (caspase-3) MRC-5 (AID 659). The settings on record: MRC-5 cells, luminescence, normalized: DMSO 0%, 10 µM staurosporine 100%; series mostly up to 91.7 µM. The method, boiled down:
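Concentration-dependent caspase 3/7 activation is measured in human normal lung fibroblasts (MRC-5) following 16-hour treatment. AC50 values come from standard Hill-equation modeling of luminescence normalized to DMSO and 10 uM staurosporine.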

A short description of test [12]: Cellular Toxicity (caspase-3) Mesangial (AID 660).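 Further: cells exposed to compound for 16 h before the caspase read.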 The settings on record: mesangial cells, normalized: DMSO 0%, 100 µM tamoxifen 100%; series mostly up to 91.7 µM. The method, boiled down: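 Human renal glomerular mesangial cells (1000/well) were treated with compounds for 16 h at 37 °C in complete medium, then caspase 3/7 activity was read by Caspase-Glo luminescence. Data were normalized to DMSO and 100 uM tamoxifen; AC50 from Hill fits.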

A short description of test [13]: Cellular Toxicity (caspase-3) SK-N-SH (AID 661). The settings on record: SK-N-SH caspase-3 activation, qHTS, DMSO as zero, staurosporine as full; series mostly up to 91.7 µM. The method, boiled down:
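SK-N-SH human neuroblastoma cells (1500/well) were treated with compounds for 16 hr at 37 °C in complete medium; caspase 3/7 activity was read by Caspase-Glo luminescence. AC50 came from Hill fits of data normalized to DMSO and 10 uM staurosporine.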

In test [14] the target is 3',5'-cyclic-AMP phosphodiesterase 4B (Homo sapiens) (UniProt Q07343). Put plainly: qHTS Assay for Inhibitors of PDE-IV (AID 607; active means well fitted activation curve with a large enough effect in the main read-out, with a control signal flat, not every such curve was filed as active; further: % of control where 0% means no effect). The settings on record: HEK293 ACTOne CNG channel cells, membrane potential fluorescence; series mostly up to 22.9 µM. The method, boiled down: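 ACTOne HEK293 cells carry a modified cAMP-gated CNG channel and express endogenous PDE4; plated 1000 cells/well, compounds up to 22.9 uM final. Membrane-potential dye fluorescence (ex 535/em 590) was read; parental cells received 10 uM forskolin + 100 uM RO 20-1724.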

Test [15] is described as follows: Cell Viability - HUV-EC-C (AID 542). Further: on the % scale 0 is the no-effect control and ±100 the full control effect; nearly all actives have a fitted effect of over 35% in size. The settings on record: HUV-EC-C endothelial cell viability, qHTS; series mostly up to 92.2 µM. The method, boiled down: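 HUV-EC-C normal human vascular endothelial cells, 1000 cells/well, pre-incubated 5 hr at 37 °C, then exposed to compounds for 40 hr at 37 °C in complete medium. Viability measured as intracellular ATP by CellTiter-Glo luminescence; AC50 from Hill fits.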

The nature of test [16]: Cell Viability - Mesenchymal (AID 546).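 Further: cells exposed to compound for 40 hours before reading.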 The settings on record: mesenchymal cells viability, qHTS; series mostly up to 91.7 µM. Put shortly: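 AC50 values reflect the drop in intracellular ATP in a human kidney mesenchymal line derived from normal glomeruli. Treatment lasts 40 hr at 37 °C in complete medium, and the signal comes from CellTiter-Glo luminescence.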
Test [17] can be described thus: Cellular Toxicity (caspase-3) HepG2 (AID 654).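 Further: cells exposed to compound for 16 hours before reading; 0% = DMSO alone and 100% = caspase signal from 100 µM tamoxifen.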 The settings on record: HepG2 caspase-3 activation, luminescence; series mostly up to 92.2 µM. The method, boiled down:
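HepG2 cells (1500/well) in complete medium were treated with compounds for 16 hr at 37 °C. Caspase-3/7 activity was then read as luminescence from peptide-aminoluciferin cleavage. AC50 came from Hill fits, normalized to DMSO and 100 uM tamoxifen.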

Test [18] can be described thus: Cellular Toxicity (caspase-3) HUV-EC-C (AID 656). The settings on record: HUV-EC-C cells, caspase-3 activation (apoptosis), vehicle = 0, 100 µM tamoxifen = 100%; series mostly up to 92.2 µM. The method, boiled down: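 Concentration-dependent caspase 3/7 induction was assessed in HUV-EC-C cells exposed for 16 hours. Data scaled between DMSO and tamoxifen (100 uM) controls.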

Test [19] in a line: Cellular Toxicity (caspase-3) H-4-II-E (AID 663).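 Further: cells exposed to compound for 16 hr before readout.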 The settings on record: H-4-II-E rat hepatoma, scaled: DMSO 0%, 100 µM tamoxifen 100%; at 92.2 µM (top of the series). Put shortly:
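Apoptosis induction is scored as increased luminescence from caspase 3/7 substrate cleavage in rat hepatoma H-4-II-E cells exposed to compound for 16 hr. Activity is scaled between DMSO and 100 uM tamoxifen.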

Sequence of 3',5'-cyclic-AMP phosphodiesterase 4B (Homo sapiens) (Q07343 whole entry, looked up): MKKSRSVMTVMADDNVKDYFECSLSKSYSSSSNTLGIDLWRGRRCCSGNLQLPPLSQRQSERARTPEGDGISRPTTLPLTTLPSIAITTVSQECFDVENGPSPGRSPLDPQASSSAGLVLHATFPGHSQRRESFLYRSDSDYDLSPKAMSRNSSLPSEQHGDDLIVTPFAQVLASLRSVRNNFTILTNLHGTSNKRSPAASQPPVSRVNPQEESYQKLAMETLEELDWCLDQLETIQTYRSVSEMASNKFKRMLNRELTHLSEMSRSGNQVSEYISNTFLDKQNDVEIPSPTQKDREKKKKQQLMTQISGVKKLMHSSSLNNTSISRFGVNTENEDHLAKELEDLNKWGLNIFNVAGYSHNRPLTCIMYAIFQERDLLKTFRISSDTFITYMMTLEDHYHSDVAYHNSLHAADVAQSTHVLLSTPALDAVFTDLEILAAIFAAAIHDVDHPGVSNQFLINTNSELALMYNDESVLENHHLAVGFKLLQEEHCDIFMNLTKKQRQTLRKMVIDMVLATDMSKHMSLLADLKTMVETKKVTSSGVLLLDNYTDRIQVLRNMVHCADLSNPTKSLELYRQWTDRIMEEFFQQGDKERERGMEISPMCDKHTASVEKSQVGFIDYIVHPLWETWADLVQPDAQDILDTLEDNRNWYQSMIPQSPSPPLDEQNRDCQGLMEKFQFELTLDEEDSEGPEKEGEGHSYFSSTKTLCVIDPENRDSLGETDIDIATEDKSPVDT
Sequence of Glucocorticoid receptor (Homo sapiens) (P04150 whole entry, looked up): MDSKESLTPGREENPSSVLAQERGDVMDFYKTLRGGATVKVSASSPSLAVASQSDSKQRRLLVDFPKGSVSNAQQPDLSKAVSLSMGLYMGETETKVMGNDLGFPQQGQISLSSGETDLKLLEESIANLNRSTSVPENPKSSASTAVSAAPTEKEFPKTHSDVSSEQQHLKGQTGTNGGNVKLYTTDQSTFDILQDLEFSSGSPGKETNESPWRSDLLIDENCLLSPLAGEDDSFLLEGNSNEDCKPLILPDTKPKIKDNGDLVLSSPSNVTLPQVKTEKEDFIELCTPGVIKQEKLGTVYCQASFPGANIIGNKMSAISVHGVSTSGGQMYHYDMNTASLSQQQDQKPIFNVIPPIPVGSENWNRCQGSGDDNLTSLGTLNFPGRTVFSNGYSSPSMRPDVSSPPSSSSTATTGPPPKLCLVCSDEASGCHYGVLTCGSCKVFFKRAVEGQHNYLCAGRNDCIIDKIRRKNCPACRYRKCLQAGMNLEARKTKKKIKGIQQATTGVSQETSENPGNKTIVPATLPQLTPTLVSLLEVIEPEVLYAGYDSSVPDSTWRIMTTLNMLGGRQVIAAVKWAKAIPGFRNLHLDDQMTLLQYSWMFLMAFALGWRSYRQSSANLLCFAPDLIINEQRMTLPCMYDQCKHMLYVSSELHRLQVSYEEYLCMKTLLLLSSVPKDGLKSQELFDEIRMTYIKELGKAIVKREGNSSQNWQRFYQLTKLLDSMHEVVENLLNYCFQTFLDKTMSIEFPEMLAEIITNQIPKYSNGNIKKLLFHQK

Turning to `Clc1ccc(COC(Cn2ccnc2)c2ccc(Cl)cc2Cl)cc1` (centres undefined), the figures for the Potency in [1] and in test [5] were over 20.6 µM and 39.8 µM (active), respectively. Moreover, the outcome in [2], in [10], in [11], in test [12] and in [13] was inactive. For the same compound, the activity change, negative = cytotoxicity in test [3] was -110% (active); in test [4] it was -82% (active); in test [7] it was -83.1% (active). Further, in [6], the viability change, negative = cytotoxic is -84.8% (active). Moreover, the caspase-3 activation in test [8] is 99.7% (active). The Potency result in test [9] is “inactive”.

On to `Nc1ccncc1`, for which the compound was classed as inactive in test [2] and in test [14].

As to `OCCOc1ccccc1`, the outcome in test [2], in test [15], in test [16], in test [18], in [10] and in test [11] was inactive. Besides, the compound was called inactive in test [12] and in test [13]. The activity change, negative = cytotoxicity is -13.3% in test [3], -18.9% in [4] and -6.83% in test [7]. Also, the Potency entry in [5], in [17] and in test [9] was “inactive” each time. Further, the viability change, negative = cytotoxic in test [6] is -18.2%. For the same compound, the caspase-3 activation is -1.54% in [8] and -1.74% in test [19].

Take `Oc1ccc(Cl)cc1Cc1ccccc1`: the compound was classed as inactive in test [2], in [15], in test [16], in test [18], in test [10] and in test [11]. Besides, the call in test [12] and in [13] was inactive. Moreover, the activity change, negative = cytotoxicity in test [4] was -0.588%; in test [7] it was -8.93%. The Potency result in test [5], in [17] and in test [9] was “inactive” in each case. The caspase-3 activation is 18.5% in test [8] and 2.16% in [19].

Turning to `CCCC(C)(COC(N)=O)COC(=O)NC(C)C` (centres undefined), the compound was classed as inactive in [2], in test [15], in [16], in test [18], in [10] and in [11]. In addition, the compound was classed as inactive in test [12] and in test [13]. Also, the values for the activity change, negative = cytotoxicity in test [3], in test [4] and in test [7] were 4.75%, -2.14% and 4.58%, respectively. In addition, the Potency entry in test [5], in test [17] and in [9] was “inactive” throughout. Moreover, in test [6], the viability change, negative = cytotoxic was 1.5%. Also, the caspase-3 activation in [8] is 1.39%; in [19] it was 0.766%.
